# Reference: PMC5540273 (PLoS ONE, 2017)
# What was measured:
# Settings in all cases: concentration: 1 μM, replicates: in singlicate; n = 1
# CAMK2G = test system: CAMK2G
# CAMK4 = test system: CAMK4
# CAMKK1 = test system: CAMKK1
# CAMKK2 = test system: CAMKK2
# CASK = test system: CASK
# CDC2L1 = test system: T1, CDC2L1
# T1 construct: gene CDK11B
# CDC2L2 = test system: CDC2L2
# CDC2L5 = test system: T2, CDC2L5
# T2 construct: gene CDK13
# CDK11 = test system: T3, CDK11
# T3 construct: gene CDK19
# CDK2 = test system: CDK2
# 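Further: KINOMEscan kinase panel screen.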
SMILES,%Inh (CAMK2G),%Inh (CAMK4),%Inh (CAMKK1),%Inh (CAMKK2),%Inh (CASK),%Inh (CDC2L1),%Inh (CDC2L2),%Inh (CDC2L5),%Inh (CDK11),%Inh (CDK2)
CCCNC(=O)Nc1ccc(Oc2ncnc3ccn(C)c23)cc1,15%,0%,5%,9%,13%,0%,0%,6%,3%,7%
COc1ccc(-c2cc3c(C)nc(N)nc3n([C@H]3CC[C@H](O)CC3)c2=O)cn1,0%,0%,0%,0%,0%,0%,0%,0%,0%,0%
Cc1ccccc1COc1cc(-n2cnc3cc(Cl)ccc32)sc1C(N)=O [GW813349],0%,0%,0%,0%,17%,0%,0%,0%,23%,0%
O=C(Nc1n[nH]c2nc(-c3ccccc3)c(Cl)cc12)C1CC1 [SB-734909],0%,0%,0%,1%,35%,0%,18%,0%,0%,2%
COc1cc(Nc2nccc(N3CCC(NC(=O)C(C)c4ccc(Cl)cc4)C3)n2)cc(OC)c1OC (centres unmarked) [GSK1379757],21%,0%,0%,1%,0%,0%,13%,0%,3%,0%
COc1ccc(-c2coc3ccc(-c4nnc(SCc5cccc(C#N)c5)o4)cc23)cc1,0%,0%,0%,0%,8%,0%,10%,0%,0%,6%
Cc1cc(Nc2nc(-c3cccc(C)n3)nc3ccccc23)ccn1 [GW872411],0%,0%,0%,0%,7%,0%,0%,0%,0%,0%
CC(C)(C)c1ccc(C(=O)Nc2cn3cc(-c4ccccc4)ccc3n2)cc1,0%,14%,0%,0%,1%,0%,11%,0%,0%,0%
COc1cc(Nc2nccc(N3CCC(NC(=O)C4COc5ccccc5O4)C3)n2)cc(OC)c1OC (centres unmarked) [GSK1379761],26%,0%,20%,14%,0%,0%,4%,0%,7%,0%
COc1cccc(-n2cnc3c(N)ncnc32)c1 [SKF-97416],8%,4%,4%,6%,20%,0%,2%,36%,1%,4%
CCn1c(-c2nonc2N)nc2ccccc21 [SB-693162/GW549034],1%,0%,9%,0%,0%,0%,29%,0%,11%,0%
O=C(Nc1n[nH]c2cc(-c3ccccc3F)ccc12)C1CC1 [SB-733371],0%,0%,0%,0%,0%,0%,0%,33%,0%,25%
CCS(=O)(=O)c1ccc(OC)c(Nc2ncc(-c3ccc(F)cc3)o2)c1.Cl [GW591947],21%,0%,1%,12%,3%,0%,0%,0%,19%,0%
Cc1nnc(-c2ccc(C)c(-c3ccc(C(=O)O)cc3)c2)o1 [GW608005],3%,0%,7%,0%,1%,0%,0%,0%,0%,0%
CCc1nc(-c2cccc(C)c2)c(-c2ccncc2)s1,0%,0%,0%,0%,0%,0%,3%,0%,0%,0%
Cc1ccc(Oc2ccc(Nc3ncnc4cc[nH]c34)cc2C)cn1,15%,0%,9%,5%,0%,0%,7%,0%,19%,0%
Nc1n[nH]c2nnc(-c3ccccc3)c(-c3ccccc3)c12 [GW554060],17%,0%,13%,11%,71%,0%,0%,0%,0%,0%
FC(F)(F)c1ccc(-c2ncn(CCCN3CCOCC3)c2-c2ccncc2)cc1 [SB-217780],21%,14%,11%,18%,0%,0%,14%,15%,0%,0%

SMILES,%Inh (CAMK2G),%Inh (CAMK4),%Inh (CAMKK1),%Inh (CAMKK2),%Inh (CASK),%Inh (CDC2L1),%Inh (CDC2L2),%Inh (CDC2L5),%Inh (CDK11),%Inh (CDK2)
Cl.c1ccc(Cn2cnc3cc(Nc4ncnc5ccccc45)ccc32)cc1 [GW272142],32%,0%,9%,31%,26%,0%,13%,0%,8%,0%
Cc1cccc(-c2cc(-c3c[nH]nc3-c3ccccn3)ccn2)c1 [GW679395],21%,0%,9%,7%,24%,0%,0%,0%,9%,0%
COc1cc2ncn(-c3cc(OCCCc4ccccc4)c(C(N)=O)s3)c2cc1OC [GSK205189],29%,0%,3%,17%,52%,0%,3%,0%,0%,0%
OCCCNc1nccc(-c2c(-c3cccc(C(F)(F)F)c3)nn3cc(C(F)(F)F)ccc23)n1 [GW630813],17%,0%,5%,12%,2%,0%,9%,0%,2%,25%
CN1C(=O)C(Nc2cc(Cl)c(O)c(Cl)c2)=C(c2ccc(Cl)cc2)C1=O [SB-404321],0%,0%,0%,0%,14%,0%,0%,0%,9%,0%
Nc1nccc2scc(-c3ccc4c(c3)CCN4C(=O)Cc3ccccc3)c12 [GSK2576924],0%,3%,0%,7%,15%,8%,16%,0%,57%,0%
COc1cc(Nc2ccnc3ccc(C(F)(F)F)cc23)cc(OC)c1OC [GW577382],12%,10%,15%,0%,25%,0%,17%,0%,19%,4%
CN(C)c1cc(-c2ccc3c(N)n[nH]c3c2)nc(N)n1 [GSK2219329],19%,0%,0%,9%,0%,0%,22%,0%,0%,10%
COc1cccc(C2=C(Nc3cccc(C(=O)O)c3)C(=O)NC2=O)c1 [SB-390770],14%,0%,1%,14%,13%,0%,0%,0%,0%,15%
C[C@@H]1CC[C@H](C(=O)NC2CCCCC2)CN1c1cc(-c2ccc3c(N)n[nH]c3c2)nc(N)n1 [GSK2291363],38%,0%,24%,37%,18%,0%,23%,0%,7%,1%
COc1cccc(C2=C(N(C)c3ccccc3)C(=O)NC2=O)c1 [SB-334865],9%,0%,0%,0%,30%,43%,27%,0%,0%,3%
Nc1ncnc2c1ncn2-c1ccc(Cl)cc1 [AH2635],13%,0%,0%,10%,0%,0%,28%,0%,0%,0%
CCS(=O)c1ccc(-c2coc3ccc(-c4nnc(C)o4)cc23)cc1 (centres unmarked),0%,0%,0%,0%,0%,0%,0%,14%,0%,0%
COc1ccc(Nc2nccc(N3CCC(NS(=O)(=O)c4ccc(NC(C)=O)cc4)C3)n2)cc1 (centres unmarked) [GSK1379729],9%,4%,12%,5%,0%,0%,17%,0%,11%,2%
Cc1nnc(-c2ccc3ncn(-c4ccc(S(C)=O)cc4)c3c2)o1 (centres unmarked),0%,0%,0%,0%,0%,0%,10%,0%,0%,0%
CCn1c(-c2ccoc2)nc2cnccc21 [SB-733887],6%,0%,4%,4%,3%,0%,6%,0%,0%,4%
COC(=O)c1c(-c2ccccc2)c2cc(C)ccc2c(=O)n1Cc1ccccc1,0%,0%,0%,6%,0%,0%,0%,0%,0%,0%
